Assay results published in PubChem BioAssay.
Unmarked numbers belong to inactive results. How the calls were made is not given here.

These molecules were tested against Pantothenate synthetase (Mycobacterium tuberculosis (strain ATCC 25618 / H37Rv)) (UniProt P9WIL5) (assay: Recombinant Mtb pantothenate synthetase (PanC) inhibitors, coupled enzyme, confirmatory (AID 375;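 further: 0% = full reaction with vehicle and 100% = no enzyme background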)). Conditions: coupled enzyme assay; at 10 µM, hits give high values.
Pantothenate synthetase (Mycobacterium tuberculosis (strain ATCC 25618 / H37Rv)), sequence (P9WIL5 whole entry, looked up): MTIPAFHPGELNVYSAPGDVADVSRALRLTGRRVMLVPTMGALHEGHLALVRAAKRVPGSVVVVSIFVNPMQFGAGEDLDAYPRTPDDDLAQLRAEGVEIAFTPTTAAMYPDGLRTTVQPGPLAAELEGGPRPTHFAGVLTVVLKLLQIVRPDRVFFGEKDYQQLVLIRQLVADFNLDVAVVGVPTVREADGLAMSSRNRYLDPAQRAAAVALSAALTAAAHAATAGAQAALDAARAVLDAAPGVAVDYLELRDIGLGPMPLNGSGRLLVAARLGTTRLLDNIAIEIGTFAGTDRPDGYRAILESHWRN
For `Nc1nonc1-c1noc(-c2ccccc2Br)n1`, the inhibition was 0%. `CCN1CCc2c(C#N)c(N3CCOCC3)nc(NCc3ccccc3)c2C1` gave an inhibition of 0%. For `Cc1ccc(CC2SC(=O)NC2=O)cc1Cl` (stereo not given), the inhibition was 0%. `CCn1c(SCc2nc(-c3cccs3)no2)nnc1-c1c[nH]c2ccccc12` was tested, and the inhibition was 0%. `Cc1ccc(C)n1NC(=O)c1ccco1` was tested, and the inhibition was 0%. In the case of `Cc1nc2sc(C(c3cccs3)N3CCOCC3)c(O)n2n1` (stereo not given), the inhibition is reported as 0%. Work on `FC(F)Oc1ccc(-c2csc(Cc3nnc4n3CCCCC4)n2)cc1` yielded an inhibition of 0%. Molecule `COc1ccc(C)cc1NS(=O)(=O)c1ccc(NS(=O)(=O)c2ccc(NC(C)=O)cc2)cc1` has an inhibition of 1%. Work on `CN(C1CCCCC1)S(=O)(=O)c1ccc(S(=O)(=O)N2CCCC2)cc1` yielded an inhibition of 0%. Work on `Cc1cccnc1NC(=O)CCCN1C(=O)c2ccccc2C1=O` yielded an inhibition of 0%. `O=C(CN1CCCCCC1)OCCN=C1NS(=O)(=O)c2ccccc21` gave an inhibition of 0%. With `O=C(c1cc2n(n1)C(C(F)(F)F)CC(c1ccc(Cl)cc1)N2)N1CCCC1` (stereo not given) the inhibition was 5%. Work on `CC(C)COC(=O)C1[C@H]2C(=O)N(Cc3cccs3)C[C@]23C=C[C@H]1O3` (stereo not given in full) yielded an inhibition of 1%. `C1=C(CCNc2ncnc3c2cnn3-c2ccccc2)CCCC1` showed an inhibition of 6%. `Cc1ccc(C(C)C)c(OCc2nnc(SCC(=O)Nc3ncc(C)s3)n2C)c1` gave an inhibition of 2%. Work on `CC(Sc1nc(-c2ccccc2)cc(C(F)(F)F)n1)C(=O)N1CCCC1` (stereo not given) yielded an inhibition of 1%. `O=C(OCC(=O)N1CCc2ccccc21)C1=COCCO1` showed an inhibition of 0%. In the case of `OC(CCN1CCCCC1)(c1ccccc1)c1ccccc1`, the inhibition is reported as 3%. Work on `COc1ccccc1-n1c(C)nnc1SCC(N)=O` yielded an inhibition of 0%. `COc1ccc2c(c1OC)C(=O)O[C@@H]2[C@H]1c2c(cc3c(c2OC)OCO3)CCN1C` gave an inhibition of 0%. In the case of `COc1cc2nc(N3CCN(C(=O)c4ccco4)CC3)nc(N)c2cc1OC`, the inhibition is reported as 2%. `CC(C)C(C(=O)Nc1ccc2c(c1)OCCO2)N1C(=O)c2ccccc2C1=O` (stereo not given) showed an inhibition of 0%. `Cn1c(-n2c(-c3ccco3)nc3ccccc3c2=O)nc2ccccc21` gave an inhibition of 2%. Molecule `CN(C)C(=O)Cn1c(SCC(=O)NC2CCCCC2)nc2ccccc21` has an inhibition of 0%. `CC1=NN(c2ccccc2)C(=O)C1` gave an inhibition of 0%. For `CCOc1ccc(C2C=C(c3ccc(F)cc3)Nc3ncnn32)cc1` (stereo not given), the inhibition was 9%. Work on `CCCCCSc1nc2c(cnn2-c2ccccc2)c(=O)[nH]1` yielded an inhibition of 11%. With `Cc1ccc(S(=O)(=O)N2CCOCC2)cc1C(=O)Nc1nc(-c2cccnc2)cs1` the inhibition was 0%. Work on `COc1ccc(-c2nc(CSCC(=O)N3CCc4ccccc4C3)c(C)o2)cc1OC` yielded an inhibition of 0%. For `CCOC(=O)N1CCC(N2CC34C=CC(O3)C(C(=O)O)C4C2=O)CC1` (stereo not given), the inhibition was 0%. For `CSCSC1=C(C#N)C(c2ccc(Cl)cc2)C(C(C)=O)=C(C)N1` (stereo not given), the inhibition was 0%. `CCC1(NC(C)=O)CC2CC1CC2NC(C)=O` (stereo not given) gave an inhibition of 0%. Molecule `CCOc1ccccc1C(=O)Nc1cc(=O)n(C)c(=O)n1C` has an inhibition of 10%. Work on `O=P(O)(CN1CCCCCC1)CN1CCCCCC1` yielded an inhibition of 0%. For `O=C(O)COc1ccc2occ(C(=O)c3ccccc3)c2c1`, the inhibition was 0%. With `CN(C)c1nc(N)nc(-c2nc3ccccc3s2)n1` the inhibition was 0%. `O=C(O)CCc1cc(I)c(Oc2ccc(O)c(I)c2)c(I)c1` gave an inhibition of 8%. With `CCOc1ccccc1NC(=O)N1C2CCCC1CC(NC(=O)C1CC1)C2` (stereo not given) the inhibition was 6%. `CC(C)Oc1cccc(-c2cc(C(=O)N3CCN(S(C)(=O)=O)CC3)c3ccccc3n2)c1` was tested, and the inhibition was 5%. `CCn1c(SCC(=O)Nc2ccccc2N2CCCCC2)nc2c1c(=O)n(C)c(=O)n2C` showed an inhibition of 2%.
